D3 antag: D3 dopamine receptor (human) antagonism. P35462. D3R cells, DiscoveRx beta-arrestin luminescence, antagonist mode; hits give low values. max response, negative = inhibition, %. 360,000 tested, 2.5% active. AID 652054; in the data active = max response below about -50%; inconclusive = no clear call, values can overlap the other calls; note: % is set by controls: 0 for no effect and ±100 for the full control effect
Target sequence (P35462 whole entry, looked up): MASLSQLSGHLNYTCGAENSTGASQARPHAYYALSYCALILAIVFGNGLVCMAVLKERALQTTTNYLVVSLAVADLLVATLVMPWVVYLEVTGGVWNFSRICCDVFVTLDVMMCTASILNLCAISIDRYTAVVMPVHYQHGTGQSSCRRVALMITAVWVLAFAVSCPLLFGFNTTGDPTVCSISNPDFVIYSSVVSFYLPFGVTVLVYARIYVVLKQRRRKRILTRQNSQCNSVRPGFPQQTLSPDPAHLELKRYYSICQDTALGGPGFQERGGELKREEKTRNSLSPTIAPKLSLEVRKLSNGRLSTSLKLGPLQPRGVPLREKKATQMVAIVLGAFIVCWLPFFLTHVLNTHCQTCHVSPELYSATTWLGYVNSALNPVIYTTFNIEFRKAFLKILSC
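Cells plated overnight at 1500 cells/well, then exposed to library compounds with dopamine controls for 90 minutes at 37 degrees C. DiscoveRx reagent added for 30–60 minutes at room temperature; luminescence read, quantitative HTS format.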
ClpP mod: qHTS Assay for Activators of ClpP | purified B. subtilis ClpP, FRET peptide cleavage, 20 min | AID 651965, 2013 | 340,000 tested, 1.9% active | ATP-dependent Clp protease proteolytic subunit (Bacillus subtilis (strain 168)), P80244 | Potency, µM (doses to about 57.5 µM), for inactives: at the top dose activity change, negative = active; active = well fitted falling curve with a large enough effect; inconclusive = small, poorly fitted or top-dose-only effect; inactive = no such curve, though single readings can be large or run the other way; note: potency is the fitted concentration of half-maximal effect; the source files actives as falling curves though it sought activators and does not explain the sign; nearly all actives have a fitted effect of over 65% in size
Target sequence (P80244 whole entry, looked up): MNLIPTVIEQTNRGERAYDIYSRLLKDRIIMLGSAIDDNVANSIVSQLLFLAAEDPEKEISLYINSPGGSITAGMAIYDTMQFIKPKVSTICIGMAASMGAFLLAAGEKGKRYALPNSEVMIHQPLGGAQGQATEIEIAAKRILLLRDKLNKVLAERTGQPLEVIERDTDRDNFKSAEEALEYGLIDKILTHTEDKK
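Purified B. subtilis ClpP, 10 microg/mL final in Tris/HCl pH8 with KCl, BSA, glycerol and Tween-20, cleaved an Abz/nitrotyrosine-quenched decapeptide. Fluorescence (ex 320, em 430) was read at 0 and 20 min at room temperature. Delta was normalized to 5.8 microM ADEP and DMSO/no-enzyme controls.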
IL-1B inflam inh: blocks inflammasome-driven IL-1 beta release | 360,000 tested, 4.7% active | AID 743279 | THP-1 LPS/ATP IL-1B secretion, AlphaLISA, 16 h; hits give low values | activity change, % at 57.5 µM; in the data active = activity change below about -50%; inconclusive = mostly about -30% to -49%; note: % is set by controls: 0 for no effect and ±100 for the full control effect
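THP-1 cells pretreated 1 hr with compounds (up to 57.5 uM final), then stimulated with LPS (250 ng/mL final) plus ATP (1.25 mM final); secreted IL-1B measured by AlphaLISA after 16 hr, decreased signal indicating inhibition.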
DRD3 agonist: activates the human D3 dopamine receptor | max activation, % | P35462 | D3R DiscoveRx beta-arrestin cells, luminescence, 90 min | 410,000 tested, 0.58% active | AID 652048; in the data active = max activation above about 30%; note: 0% is about no effect
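Agonist-mode cell screen: cells plated at 1500/well and incubated overnight at 37 °C, then exposed to library compounds for 90 min at 37 °C. Detection reagent was added for 30–60 min at room temperature, and luminescence was read.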
TDP1 cell CPT: growth inhibition of DT40 Tdp1-/-;hTDP1 cells with camptothecin (screen for TDP1 inhibitors) | chicken DT40 Tdp1-/-;hTDP1 cells + 20 nM CPT, ATP luminescence, 48 h | Potency, µM (doses to about 46.2 µM), without a hit: at the top dose activity change, negative = growth inhibition, hits mostly inhibitors | 420,000 tested, 12% active; note: potency is the fitted concentration of half-maximal effect; % is set by controls: 0 for no effect and ±100 for the full control effect; nearly all actives have a fitted effect of over 55% in size
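Chicken DT40 Tdp1-/- cells stably complemented with human TDP1 were seeded at 400 cells/well in medium containing 20 nM camptothecin, exposed to pin-transferred compounds, and grown at 37 °C for at least 48 hr. Viability was read as ATP luminescence.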
DT40 TDP1 no CPT: qHTS for Inhibitors of human tyrosyl-DNA phosphodiesterase 1 (TDP1): qHTS in cells in absence of CPT; Potency, µM (highest dose often 46.2 µM), inactives show top-dose activity change, negative = growth inhibition, hits mostly inhibitors; DT40 Tdp1-/- hTDP1 cells, no CPT, ATP luminescence, 48 h; 420,000 tested, 15% active; AID 686978, 2013; note: potency is the fitted concentration of half-maximal effect; % is set by controls: 0 for no effect and ±100 for the full control effect; nearly all actives have a fitted effect of over 55% in size
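Compound effects on proliferation are scored in DT40 Tdp1-/-;hTDP1 cells in the absence of CPT. ATP levels (CellTiter-Glo luminescence) are recorded after a ≥48 hr, 37 °C incubation.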
* hit, by the source's call; i = inactive; ? = inconclusive; . = no result shown. Shown are actives, neighbours in structure and some others; about 21% of the full set was active somewhere. Unless noted, calls come from the whole dose curve; as a rule, active = well fitted inhibition curve with a large enough effect; inconclusive = small, poorly fitted or top-dose-only effect; inactive = flat fitted curve, though single readings scatter.

SMILES | D3 antag | ClpP mod | IL-1B inflam inh | DRD3 agonist | TDP1 cell CPT | DT40 TDP1 no CPT
COc1cccc(C2NC(=S)NC3=C2CCc2ccccc23)c1 (configuration not stated) | -17.1 | 11.9% | 9.1 | -9.6 | ? | -25.6%
Oc1c(Br)cc(Br)cc1CNc1nccs1 | -9.7 | 0.8% | 10.0 | 5.9 | -20.7% | -7.4%
Cc1cc(NC(=O)CN2CCC(n3nnc4cc(C(F)(F)F)ccc43)CC2)no1 | 9.7 | -0.2% | -25.4 | 6.0 | ? | ?
CCc1ccccc1N(CC)C(=O)CCc1nc(-c2ccc(C)cc2)no1 | -0.7 | -1.9% | ? | 4.7 | 23.1µM* | 23.1µM*
OCCN(CCO)c1cc2c3ccccc3ccc2c2ccccc12 | -17.4 | 0.0% | -65.2* | 4.5 | ? | 16.4µM*
O=C(Nc1ccc2c(c1)OCCO2)C(c1ccnc2ccccc12)N1CCN(C/C=C/c2ccccc2)CC1 (configuration not stated) | -10.9 | -0.8% | 0.0 | -9.1 | ? | 23.1µM*
O=C(CSc1n[nH]c(-c2ccccn2)n1)Nc1ccccc1 | 3.8 | -3.9% | 177.9 | -0.4 | 23.1µM* | ?
Cc1ccc(C)c(NC(=O)Cn2ncc3c([nH]c4ccccc43)c2=O)c1 | . | -4.2% | . | 1.1 | 0.9% | -4.4%
CC1=C(C(=O)OCC2CCCO2)C(c2ccccc2)NC(=O)N1 (configuration not stated) | -7.7 | -6.1% | 6.6 | -2.0 | -25.0% | -24.3%
O=C(NCC(=O)N1CCN(Cc2ccccc2)CC1)c1cc(Cl)cc([N+](=O)[O-])c1 | 21.2 | 0.7% | 9.3 | -21.6 | 16.4µM* | ?
COc1ccc(C(=O)N2CC(=O)Nc3ccc(F)cc3C2c2ccc(F)cc2)c(OC)c1 (configuration not stated) | . | -0.7% | . | 8.0 | ? | ?
C(#Cc1ccccc1)C[N+]1(CC#Cc2ccccc2)CCCCC1 | -4.2 | . | -86.3* | 3.2 | 1.84µM* | 1.46µM*
CC1(C)CC(=O)C=C(/C=C/c2ccccc2)C1 | ? | 2.4% | -22.9 | -34.4 | 23.1µM* | -16.4%
Cc1ccc(C)c(/C=C(\C(=O)O)c2ccc(S(=O)(=O)N3CCCCC3)s2)c1 | -17.1 | . | 0.0 | -7.6 | 9.6% | -14.5%
CC(Oc1ccccc1)C(=O)Nc1cccc(-c2cn3cccnc3n2)c1 (configuration not stated) | . | 3.7% | . | -4.2 | ? | ?
COc1ccc(CCNC(=O)CCC(=O)N2CC(C)Oc3ccc(Cl)cc32)cc1OC (configuration not stated) | 17.6 | 1.7% | -0.7 | -6.8 | 18.4µM* | ?
COc1ccc(OC)c(NC(=O)CCN2CCN(c3ccccc3)CC2)c1 | -52.6* | -1.7% | 6.8 | 30.4* | -13.5% | -19.3%
COc1ccc(OC)c(CNS(=O)(=O)c2cc(-c3onc(C)c3C)ccc2C)c1 | . | 0.1% | . | 10.4 | ? | ?
CCOc1ccc(N(CC)C(=O)CCc2nc(-c3ccccc3F)no2)cc1 | . | 1.4% | . | 6.6 | ? | ?
COc1ccc(-c2nnc(NC(=O)c3ccc(S(=O)(=O)N4CCc5ccccc5C4)cc3)o2)cc1 | 5.2 | 3.3% | 6.1 | 7.7 | 4.47µM* | 4.47µM*
COc1ccc(NC(=O)c2sc3nc4c(cc3c2N)CN(Cc2ccccc2)CC4)cc1OC | . | 0.4% | . | -16.2 | -15.2% | -21.2%
CCn1c2ccccc2c2cc(/C=N/n3cnnc3)ccc21 | -14.6 | 25.1µM* | -58.5* | -5.0 | 18.4µM* | -29.7%
COc1ccccc1C(=O)NCCC(=O)NCC1CCCCC1 | -16.4 | -4.4% | 5.0 | -8.7 | -27.9% | -17.0%
O=C(Cn1ncn2c(cc3ccccc32)c1=O)NCCc1cccs1 | -5.4 | -15.1% | 0.0 | -2.1 | -20.2% | 24.9%
Cc1c(C(=O)NCCc2ccccc2)oc2ccc(S(=O)(=O)N3CCOCC3)cc12 | -5.1 | -0.9% | -3.6 | 5.6 | -23.8% | ?
SMILES | D3 antag | ClpP mod | IL-1B inflam inh | DRD3 agonist | TDP1 cell CPT | DT40 TDP1 no CPT
CCOC(=O)c1sc(NC(=O)Nc2ccccc2Cl)cc1C | 6.4 | ? | -15.8 | -30.1 | 23.1µM* | 14.6µM*
O=C(CCN1C(=O)c2ccccc2C1=O)C1=NN[C@@H]2C(=O)N(c3ccc4c(c3)OCCO4)C(=O)[C@H]12 | -13.6 | 0.2% | 12.8 | 1.7 | 0.3% | -3.6%
CCOC(=O)CCN(C(=S)Nc1ccccc1)C1CCCCC1 | -4.1 | . | 0.3 | -10.4 | 10.7% | -16.0%
O=C(COc1ccc(F)cc1)Nc1ccc(Cl)c(-c2nc3ccccc3[nH]2)c1 | . | -24.8% | . | 5.3 | ? | 20.6µM*
CCCc1[nH]nc2c1C(c1ccc(OCCN3CCOCC3)c(OCC)c1)C(C#N)=C(N)O2 (configuration not stated) | -5.9 | -0.3% | -6.9 | 2.9 | -26.0% | -8.5%
COc1ccc(C(=O)NCC(=O)OCC(=O)Nc2ccc(C)c(S(=O)(=O)N(C)C)c2)cc1OC | 0.0 | -1.8% | 0.0 | 6.8 | 11.2% | -5.5%
O=C(Nc1nc(-c2ccc3c(c2)OCCO3)cs1)c1ccc(S(=O)(=O)N2CCCCC2)cc1 | -18.2 | -5.8% | -78.9* | 3.1 | ? | ?
Cc1cc(Cl)ccc1NS(=O)(=O)c1c(C(=O)N2CCC(C)CC2)c(C)n(C)c1C | . | -3.4% | . | 1.6 | ? | 16.4µM*
OC(CNCC#Cc1ccccc1)c1ccccc1 (configuration not stated) | -5.6 | 1.9% | -1.1 | -6.7 | -10.6% | -14.8%
CCCCN(C=O)c1c(CC)nc2c(OCC(=O)C(C)(C)C)cccn12 | -16.0 | -6.6% | 26.4 | -1.9 | ? | -25.0%
CCC1CCCCN1CCCNC(=O)Cn1c2ccccc2c2nc(=O)cc(C)n21 (configuration not stated) | -1.8 | 4.1% | 14.0 | -12.3 | 5.4% | -22.4%
O=C(C[C@H]1CC[C@H](NC(=O)C2CCOCC2)[C@@H](CO)O1)NCc1ccncc1 | -19.2 | -4.6% | 11.2 | 4.4 | 4.1% | 0.6%
COc1cc(=O)n2c(c1C(=O)NC(C)c1ccco1)CCN(Cc1ccccc1C(F)(F)F)CC2 (configuration not stated) | . | . | . | . | -4.2% | ?
Cc1cc(N)n2nc(-c3ccccc3)c(-c3ccccc3)c2n1 | 1.2 | -20.8% | 12.4 | -3.6 | 1.46µM* | 1.64µM*
CCN(Cc1ccccc1)S(=O)(=O)c1ccc(C(=O)N(CCCN(C)C)c2nc3cc(C)cc(C)c3s2)cc1 | -13.8 | . | -100.4* | -3.8 | 23.1µM* | 11.6µM*
CCN1C[C@@H]2[C@@H]3C(=O)N(C)C(=O)[C@@H]3[C@](C)(C1=O)N2C(=O)c1ccc(C)cc1 | 14.8 | -1.2% | 6.0 | -5.6 | 5.5% | -3.6%
COc1cc(CNCc2ccccn2)ccc1OCc1ccc(Cl)c(Cl)c1 | -17.4 | -2.3% | -92.8* | 0.4 | ? | ?

Bioassay records: PubChem, National Center for Advancing Translational Sciences (NCATS)
